# Measured values taken from PubChem BioAssay (NCATS).
# Unmarked numbers belong to inactive results. Inconclusive results are not listed. Entries that show only a call come without a potency. Calls of active or inactive are those of the source. Calls come from the whole dose curve; as a rule, active = well fitted curve in the direction sought with a large enough effect; inconclusive = small, poorly fitted or top-dose-only effect, or another doubt; inactive = no such curve, though single readings can be large; an effect the other way counts as inactive or inconclusive.
# How the values were obtained:
# [1] = tested on: Nanoluciferase (engineered Oplophorus gracilirostris luciferase); assay: Primary Nanoluciferase (NLuc) qHTS assay for identification of artifact compounds. (AID 1845222);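 note: NLuc secreted into diluted conditioned medium of S16 cells; series mostly up to about 54 µM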
# In short: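 NLuc from S16 cell medium (1:55) plus test compounds, 15 min, room temperature. Luminescence after Nano-Glo (1:100) addition, 5 min.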
# [2] = Primary redox qHTS assay for identification of artifact compounds. (AID 1845223)
# In short: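 Redox-cycling detection via DTT (250 uM final) oxidation coupled to Amplex Red (25 uM)/HRP (250 mU/mL) in HBSS. 15 min preincubation plus 30 min after DTT, room temperature. Ex/Em 525/598 nm; 4-parameter Hill fit against DMSO and 10 uM DA3003.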
# [3] = molecular target: Cytochrome P450 3A4 (Homo sapiens) (UniProt P08684); assay: qHTS for inhibitors of CYP3A4 against the NCATS DSHEA and TCM libraries (AID 1919971); note: potency is the fitted concentration of half-maximal effect
# Cytochrome P450 3A4 (Homo sapiens), sequence (P08684 whole entry, looked up, canonical isoform): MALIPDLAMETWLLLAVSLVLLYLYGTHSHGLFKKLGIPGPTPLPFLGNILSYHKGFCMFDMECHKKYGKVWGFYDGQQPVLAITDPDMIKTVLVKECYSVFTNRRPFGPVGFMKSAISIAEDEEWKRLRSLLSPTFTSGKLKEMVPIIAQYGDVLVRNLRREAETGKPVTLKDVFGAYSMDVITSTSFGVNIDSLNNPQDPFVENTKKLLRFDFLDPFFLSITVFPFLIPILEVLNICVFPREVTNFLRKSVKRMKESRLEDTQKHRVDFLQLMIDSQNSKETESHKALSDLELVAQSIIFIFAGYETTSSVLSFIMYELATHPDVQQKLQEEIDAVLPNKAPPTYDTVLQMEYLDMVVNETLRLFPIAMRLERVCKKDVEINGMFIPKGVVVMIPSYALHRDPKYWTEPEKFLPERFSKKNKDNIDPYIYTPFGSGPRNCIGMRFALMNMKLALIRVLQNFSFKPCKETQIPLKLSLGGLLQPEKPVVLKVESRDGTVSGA
# In short: (§1)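 Concentration-response screening with isoform-matched pro-luciferin substrates. The CYP reaction was initiated by NADPH regenerating solution and ran 30-45 min in darkness at room temperature.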
# [4] = molecular target: Cytochrome P450 2D6 (Homo sapiens) (UniProt P10635); assay: qHTS for inhibitors of CYP2D6 against the NCATS DSHEA and TCM libraries (AID 1919972)
# Cytochrome P450 2D6 (Homo sapiens), sequence (P10635 whole entry, looked up): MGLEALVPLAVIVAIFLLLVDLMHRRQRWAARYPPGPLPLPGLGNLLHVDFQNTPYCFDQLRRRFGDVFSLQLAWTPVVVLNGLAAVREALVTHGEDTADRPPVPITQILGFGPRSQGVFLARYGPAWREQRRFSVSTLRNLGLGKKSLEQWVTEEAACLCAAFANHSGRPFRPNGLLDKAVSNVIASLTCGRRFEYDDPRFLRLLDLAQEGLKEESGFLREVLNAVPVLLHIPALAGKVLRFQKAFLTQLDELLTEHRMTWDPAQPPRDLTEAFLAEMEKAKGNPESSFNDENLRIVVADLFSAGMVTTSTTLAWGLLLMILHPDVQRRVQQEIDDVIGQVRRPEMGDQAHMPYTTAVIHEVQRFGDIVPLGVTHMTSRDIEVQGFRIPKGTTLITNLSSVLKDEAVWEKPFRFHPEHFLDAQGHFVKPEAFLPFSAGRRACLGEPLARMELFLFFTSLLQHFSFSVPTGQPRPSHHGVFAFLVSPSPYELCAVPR
# In short: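 CYP2D6 enzyme with pro-luciferin substrate in manufacturer buffer (typically 100 mM KPO4), preincubated 15 min RT with substances (most at 19.5 nM upward); NADPH regeneration system (1x) started 30–45 min RT reaction; P450-Glo luminescence read after 30 min; quinidine as intraplate control.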
# [5] = molecular target: Cytochrome P450 2C9 (Homo sapiens) (UniProt P11712); assay: qHTS for inhibitors of CYP2C9 against the NCATS DSHEA and TCM libraries (AID 1919973); note: potency is the fitted concentration of half-maximal effect
# Cytochrome P450 2C9 (Homo sapiens), sequence (P11712 whole entry, looked up): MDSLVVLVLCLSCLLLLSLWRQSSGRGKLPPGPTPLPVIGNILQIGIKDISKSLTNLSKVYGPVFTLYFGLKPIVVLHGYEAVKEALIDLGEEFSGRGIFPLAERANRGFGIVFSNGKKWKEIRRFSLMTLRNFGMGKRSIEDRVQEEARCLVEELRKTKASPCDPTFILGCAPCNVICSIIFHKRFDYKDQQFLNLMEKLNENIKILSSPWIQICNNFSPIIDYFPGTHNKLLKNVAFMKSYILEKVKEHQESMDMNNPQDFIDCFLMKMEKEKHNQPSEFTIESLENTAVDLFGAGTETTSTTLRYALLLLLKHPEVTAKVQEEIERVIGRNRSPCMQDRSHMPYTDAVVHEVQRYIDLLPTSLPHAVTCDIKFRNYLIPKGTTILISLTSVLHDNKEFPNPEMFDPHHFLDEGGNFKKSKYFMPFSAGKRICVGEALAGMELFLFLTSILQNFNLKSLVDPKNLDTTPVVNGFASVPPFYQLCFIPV
# Description: (§2) Assay Development and Screening Technology Laboratory (ADST)
# (§3) National Center for Advancing Translational Sciences (NCATS), Rockville, MD
# (§4) National Institute of Health (NIH), Bethesda, Maryland
# (§5) Dietary Supplements and Natural Products have minor oversight of their safety and efficacy. We assembled a collection of Dietary Supplements and Natural Products (DSNP) as well as Traditional Chinese Medicinal (TCM) Plant extracts, which were screened against an in vitro panel of assays, including a liver cytochrome p450 enzyme panel, CAR/PXR signaling pathways, and P-gp transporter assays, to assess their activity. This pipeline facilitated the interrogation of Natural Product-Drug Interaction (NaPDI) through prominent metabolizing pathways. In addition, we compared the activity profiles of the DSNP/TCM substances with those of an approved drug collection. Many of the approved drugs have well-annotated mechanisms of action (MOA) while the MOAs for most of the DSNP and TCM samples remain unknown. […] Overall, we highlight four significant bioactivity profiles (measured by p-values) as examples of this prediction. […] To profile potential P-gp activity, a differential cell viability was measured against two cell lines: a parental KB-3-1 human cervical adenocarcinoma cell line and the drug-resistant subline KB-8-5-11 that overexpresses P-gp. […]
# (§6) 9; Read; Luminescence; ViewLux plate reader. […]
# [6] = molecular target: Cytochrome P450 2C19 (Homo sapiens) (UniProt P33261); assay: qHTS for inhibitors of CYP2C19 against the NCATS DSHEA and TCM libraries (AID 1919974);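 note: luminescence from luciferin released by CYP2C19 oxidation of a pro-luciferin substrate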; note: potency is the fitted concentration of half-maximal effect
# Cytochrome P450 2C19 (Homo sapiens), sequence (P33261 whole entry, looked up): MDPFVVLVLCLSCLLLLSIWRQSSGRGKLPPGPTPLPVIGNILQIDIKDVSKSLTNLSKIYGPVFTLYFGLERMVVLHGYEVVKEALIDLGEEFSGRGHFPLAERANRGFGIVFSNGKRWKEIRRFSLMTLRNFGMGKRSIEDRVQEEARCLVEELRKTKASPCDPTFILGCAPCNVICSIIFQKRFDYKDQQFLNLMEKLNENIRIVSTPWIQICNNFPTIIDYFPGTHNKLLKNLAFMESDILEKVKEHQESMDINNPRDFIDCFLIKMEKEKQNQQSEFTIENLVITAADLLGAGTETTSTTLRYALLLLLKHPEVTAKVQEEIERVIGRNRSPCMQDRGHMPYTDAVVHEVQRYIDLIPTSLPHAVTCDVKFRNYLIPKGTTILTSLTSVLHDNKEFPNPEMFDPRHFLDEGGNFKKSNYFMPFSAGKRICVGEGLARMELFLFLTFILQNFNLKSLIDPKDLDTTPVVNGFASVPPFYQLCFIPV
# In short: as §1
# [7] = KB-3-1 P-gp reporter qHTS against the NCATS DSHEA and TCM libraries (AID 1919975)
# In short: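 KB-3-1 parental line, 1536-well qHTS: cells seeded, ~4 h attachment, pintool compound addition, ~72 h at 37C, then CellTiter-Glo, 30 min RT, luminescence. Concentration-response format.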
# [8] = molecular target: Cytochrome P450 1A2 (Homo sapiens) (UniProt P05177); assay: qHTS for inhibitors of CYPIA2 against the NCATS DSHEA and TCM libraries (AID 1919976); note: potency is the fitted concentration of half-maximal effect
# Cytochrome P450 1A2 (Homo sapiens), sequence (P05177 whole entry, looked up): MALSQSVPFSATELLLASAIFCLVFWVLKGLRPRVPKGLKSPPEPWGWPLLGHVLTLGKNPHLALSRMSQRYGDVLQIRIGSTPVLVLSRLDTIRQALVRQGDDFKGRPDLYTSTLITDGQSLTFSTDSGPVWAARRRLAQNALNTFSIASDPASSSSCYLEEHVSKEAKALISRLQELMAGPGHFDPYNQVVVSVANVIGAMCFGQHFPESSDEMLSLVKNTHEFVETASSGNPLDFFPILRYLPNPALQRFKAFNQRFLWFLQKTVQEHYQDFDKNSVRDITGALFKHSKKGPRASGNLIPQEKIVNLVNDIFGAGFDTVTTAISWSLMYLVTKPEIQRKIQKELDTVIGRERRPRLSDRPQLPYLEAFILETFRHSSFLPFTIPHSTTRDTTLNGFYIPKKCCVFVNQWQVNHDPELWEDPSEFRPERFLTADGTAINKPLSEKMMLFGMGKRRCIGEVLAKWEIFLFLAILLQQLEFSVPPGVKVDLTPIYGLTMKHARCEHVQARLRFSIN
# Description: as §2, §3, §4, §5, §6
# [9] = qHTS Counterscreen for compound interference against the NCATS DSHEA and TCM libraries (AID 1919978); settings: firefly luciferase detection reagent interference, luminescence;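 note: compounds preincubated with 1 µM D-luciferin or buffer before detection reagent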
# In short: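 Compounds, titrated from 19.5 nM to 39.8 uM final, were pinned onto 1 uM D-luciferin or plain 100 mM potassium phosphate. After 15 min at room temperature, luciferin detection reagent was added for 30 min before the luminescence read.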
# [10] = Dual reporter qHTS for agonist of Pregnane X Receptor (hPXR) against the NCATS DSHEA and TCM libraries: Fluorescence readout (AID 1920058)
# In short: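 Cells were plated at 2000 per well and allowed to attach for 5 h. Test substances were pinned in and incubated roughly 24 h. CellTiter-Fluor was then added and fluorescence measured after 1 h.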
smiles,measurement,setting,value
C/C=C/C=C/C=C/C(=O)O[C@@H]1C=C(CO)[C@](O)(CO)[C@@]2(C)CCCC(C)(C)[C@H]12,Potency,[1],inactive
same,Potency,[2],inactive
CC1(C)C2CC[C@]3(C)C(C(=O)C=C4[C@H]5C[C@@](C)(C(=O)O)CC[C@]5(C)CC[C@]43C)[C@@]2(C)CC[C@@H]1O (some centres undefined),Potency,[1],inactive
same,Potency,[2],inactive
C[C@]1(OC(=O)/C=C/c2ccccc2)C[C@@H](O)[C@]2(O)C=CO[C@@H](O[C@@H]3O[C@H](CO)[C@@H](O)[C@H](O)[C@H]3O)[C@@H]21,Potency,[1],inactive
same,Potency,[2],inactive
COC(=O)C(CC1CCCC1)c1ccc(S(C)(=O)=O)cc1 (centres undefined),Potency,[1],inactive
same,Potency,[2],inactive
CC(=O)OC1C(C)C2C(OC3OC(CO)C(O)C(O)C3O)OC=C(C(=O)O)C2C1OC(=O)c1ccccc1 (centres undefined),Potency,[1],inactive
same,Potency,[2],inactive
CC(=O)c1ccc(O[C@@H]2OC[C@@H](O)[C@H](O)[C@H]2O[C@]2(CO)O[C@H](CO)[C@@H](O)[C@@H]2O)c(O)c1,Potency,[1],inactive
same,Potency,[2],inactive
COC(=O)C1=COC(O[C@@H]2O[C@H](CO)[C@@H](O)[C@H](O)[C@H]2O)C2C(C)C(=O)CC12 (some centres undefined),Potency,[1],inactive
same,Potency,[2],inactive
NC1Nc2ccccc2C1(N)CC1NC(=O)C(Cc2ccccc2)NC(=O)C(Cc2ccccc2)NC1=O (centres undefined),Potency,[1],inactive
same,Potency,[2],inactive
O=C(OCC1=C[C@@H](O)[C@@H]2C=CO[C@@H](O[C@@H]3O[C@H](CO)[C@@H](O)[C@H](O)[C@H]3O)[C@H]12)c1ccc(O)cc1,Potency,[1],inactive
same,Potency,[2],inactive
same,Potency,[3],inactive
same,outcome,[4],inactive
same,Potency,[5],inactive
same,Potency,[6],inactive
same,outcome,[7],inactive
same,Potency,[8],inactive
same,max response,[9],-1.45%
same,outcome,[10],inactive
CC(C)(Oc1ccc(-c2nc3cc(Cl)ccc3s2)cc1)C(=O)O,Potency,[2],inactive
NC(N)=NCCC[C@H](NC(=O)c1sccc1NS(=O)(=O)c1cccc2nsnc12)C(=O)O,Potency,[1],inactive
same,Potency,[2],inactive
C=CC(C)(O)C1CC2C3(C)CCCC(C)(C)C3C(O)C(O)C2(C)O1 (centres undefined),Potency,[1],inactive
same,Potency,[2],inactive
Cc1cc(-n2c(=O)[nH]c(=O)n(C)c2=O)ccc1Oc1ccc(SC(F)(F)F)cc1,Potency,[1],inactive
same,Potency,[2],inactive
COC(=O)CCC1(C)C(C(C)(C)O)C(O)CC2(C)Oc3c(C)c4c(c(OC)c3CC21)C(=O)OC4 (centres undefined),Potency,[1],inactive
same,Potency,[2],inactive
CC(=O)/C=C/C1(O)C(C)CC(O[C@@H]2O[C@H](CO)[C@@H](O)[C@H](O)[C@H]2O)CC1(C)C (some centres undefined),Potency,[2],inactive
CC(=O)O[C@@H]1C[C@@H](C)[C@](O)(CCC2=CC(=O)OC2)[C@@]2(C)CCCC(C)(C)C12 (some centres undefined),Potency,[1],inactive
same,Potency,[2],inactive
same,Potency,[3],4.47 µM (active)
same,outcome,[4],inactive
same,Potency,[5],8.91 µM (active)
same,Potency,[6],2.82 µM (active)
same,outcome,[7],inactive
same,Potency,[8],3.98 µM (active)
same,max response,[9],-1.72%
same,outcome,[10],inactive
O=C(CCc1ccccc1)c1c(O)c([C@@H]2O[C@H](CO)[C@@H](O)[C@H](O)[C@H]2O)c(O)c([C@@H]2O[C@H](CO)[C@@H](O)[C@H](O)[C@H]2O)c1O,Potency,[1],inactive
same,Potency,[2],inactive
Cc1nnc(-c2sc(NC(=O)[C@H](C(C)C)n3c(=O)[nH]c4ccccc4c3=O)nc2C)o1,Potency,[1],inactive
same,Potency,[2],inactive
COC(=O)/C=C/c1ccc(O[C@@H]2O[C@H](CO)[C@@H](O)[C@H](O)[C@H]2O)cc1,Potency,[1],inactive
same,Potency,[2],inactive
CC/C=C\CC1C(CC(=O)O)CCC1OC1OC(CO)C(O)C(O)C1O (centres undefined),Potency,[1],inactive
same,Potency,[2],inactive
